This note sets out measurements from PubChem BioAssay (NCI).

Molecules are shown by their SMILES. The panel holds about 83,000 compounds, 20% with a hit somewhere; the sample as a whole holds those more often.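 In brief: 96-well plates, 48 h treatment, single concentration, percent growth endpoint.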 Unmarked numbers belong to inactive results. Calls of active or inactive are those of the source. How the source made its calls: active means growth percent below 10; inactive means the rest.

Some test systems named below: NCI-H23 lung; NCI-H226 lung; NCI-H322M lung; HOP-62 NSCLC; NCI-H460 lung; HOP-92 NSCLC; A549/ATCC NSCLC; 786-0 renal; COLO 205 colon.
Common to all, as to test: NCI-60 one-dose screen, 48 h (100 = growth as untreated, 0 = no growth, -100 = all killed)
Common to all, as to conditions: 10 µM unless noted

In the case of `Cc1ccc(N2CCN(C3=C(Cl)C(=O)c4ncccc4C3=O)CC2)cc1`, the growth in the assay on NCI-H23 lung was 35.6%; in the assay with NCI-H226 lung it was 93.2%; in the assay on NCI-H322M lung it was 97.4%; in the assay on HOP-62 NSCLC it was 73.1%; in the assay on NCI-H460 lung, 44.8%; with HOP-92 NSCLC it was 84.4%. The growth in the assay with A549/ATCC NSCLC was 91.3%; in the assay on 786-0 renal it was 99.5%; in the assay on COLO 205 colon it was 75.3%.

Turning to `COc1ccc(C2CC(c3cccc(OCCCCOc4cccc(C5=NOC(c6ccc(OC)cc6)C5)c4)c3)=NO2)cc1` (stereo not drawn), the growth was 103% in the assay with NCI-H23 lung; 100% in the assay on NCI-H226 lung; 94.7% in the assay with NCI-H322M lung; 105% with HOP-62 NSCLC; 102% with NCI-H460 lung; 104% in the assay on HOP-92 NSCLC. Also, the growth in the assay with A549/ATCC NSCLC is 88.5%; in the assay with 786-0 renal it was 99.1%; with COLO 205 colon, 100%.

Regarding `Cc1ccc(/C(N)=N/C(N)=N/c2nc3ccccc3s2)cc1`, the growth in the assay with NCI-H23 lung was 48.9%; in the assay on NCI-H226 lung, 63.2%; with NCI-H322M lung, 91.3%; in the assay with HOP-62 NSCLC, -42.4% (active); in the assay with NCI-H460 lung, 75.7%; with HOP-92 NSCLC, 122%. In addition, the results for the growth in the assay with A549/ATCC NSCLC, with 786-0 renal and in the assay on COLO 205 colon were 19.6%, 109% and 120%, respectively.

Consider `C#CCOc1ccc(/C=N/Nc2nc(-c3ccc(OC)cc3)cs2)cc1`, for which the growth in the assay on NCI-H23 lung is 68.9%; with NCI-H226 lung it was 63.7%; in the assay on NCI-H322M lung, 95%; in the assay with HOP-62 NSCLC it was 97.6%; in the assay with NCI-H460 lung, 77.3%; in the assay on HOP-92 NSCLC, 68.6%. The figures for the growth with A549/ATCC NSCLC, with 786-0 renal and in the assay with COLO 205 colon were 77%, 89.2% and 96.1%, respectively.

As to `Cc1ccc(S(=O)(=O)NCCCNc2nc(Nc3ccc(N4CCN(C)CC4)cc3)nc3ccsc23)cc1`, the growth in the assay with NCI-H23 lung is 75.6%; in the assay on NCI-H226 lung it was 117%; with NCI-H322M lung, 52.7%; with HOP-62 NSCLC, 97.1%; in the assay on NCI-H460 lung it was 18.5%; with HOP-92 NSCLC, 49.6%. The figures for the growth in the assay with 786-0 renal and in the assay with COLO 205 colon were -26.7% (active) and -32.9% (active), respectively.

With `CC(=O)OCCCCN1C=C/C(=C\C(=O)n2ccc3ccccc32)c2ccccc21`, the growth was 96.2% in the assay with NCI-H23 lung; 88.5% in the assay on NCI-H226 lung; 98.7% in the assay with NCI-H322M lung; 108% in the assay on HOP-62 NSCLC; 102% in the assay on NCI-H460 lung; 97.6% in the assay with HOP-92 NSCLC. Moreover, the results for the growth with A549/ATCC NSCLC, with 786-0 renal and in the assay on COLO 205 colon were 113%, 107% and 108%, respectively.

Turning to `Brc1cc(-c2cc(-c3ccc4c(c3)OC=CO4)[nH]n2)cs1`, the growth in the assay on NCI-H23 lung was 79.3%; in the assay on NCI-H226 lung it was 92%; in the assay with NCI-H322M lung it was 91.4%; in the assay with HOP-62 NSCLC, 84.7%; in the assay with NCI-H460 lung, 97.8%; with HOP-92 NSCLC it was 101%. Further, the growth is 93.9% in the assay on A549/ATCC NSCLC, 106% in the assay on 786-0 renal and 98.5% with COLO 205 colon.

`Cc1ccsc1[C@H]1c2[nH]c3ccccc3c2C[C@H]2C(=O)N(CCCCCCC(=O)NO)CC(=O)N12`: the growth in the assay with NCI-H23 lung is 89.6%; in the assay with NCI-H226 lung, 97.3%; with NCI-H322M lung it was 81.1%; with HOP-62 NSCLC, 101%; in the assay with NCI-H460 lung, 78.4%; in the assay with HOP-92 NSCLC it was 92.6%. The growth was 99.3% in the assay on A549/ATCC NSCLC, 99.1% in the assay on 786-0 renal and 96.5% with COLO 205 colon.

Regarding `CCCCCCNC(=O)Oc1ccc(/C(=C(/C)c2ccc(OC)cc2)c2ccc(OCCN3CCCCCC3)cc2)cc1`, the growth is 20.4% with NCI-H23 lung; 81% in the assay with NCI-H226 lung; 82.1% in the assay on NCI-H322M lung; -9.29% (active) in the assay on HOP-62 NSCLC; -67.9% (active) with NCI-H460 lung; 63.4% with HOP-92 NSCLC. Also, the growth was 45.7% in the assay with A549/ATCC NSCLC, 24.3% with 786-0 renal and -60.5% (active) in the assay on COLO 205 colon.

Take `COc1cc(C(=O)c2cc(C(C)=O)c3ccc(C)cn23)cc(OC)c1OC`: the growth with NCI-H23 lung is 48.9%; with NCI-H226 lung, 66.3%; with NCI-H322M lung it was 66%; in the assay on HOP-62 NSCLC, 52.4%; in the assay with NCI-H460 lung it was 15.9%; in the assay with HOP-92 NSCLC, 97%. In addition, the growth in the assay with A549/ATCC NSCLC was 46.7%; in the assay with 786-0 renal, 50.5%.

For the molecule `CN1CCN(Cc2ccc(NC(=O)c3cncc(C#Cc4cnc5ccc(OCC6COC6)nn45)c3)cc2C(F)(F)F)CC1`, the growth in the assay on NCI-H23 lung was -58% (active); in the assay on NCI-H226 lung it was -65.2% (active); with NCI-H322M lung, -36.5% (active); in the assay with HOP-62 NSCLC, -72.3% (active); in the assay with NCI-H460 lung, -81% (active); in the assay with HOP-92 NSCLC, -33.4% (active). Besides, the values for the growth with A549/ATCC NSCLC, with 786-0 renal and in the assay with COLO 205 colon were -68.7% (active), -85.6% (active) and -76.3% (active), respectively.

Regarding `CN1CCN(CCNc2nc(-c3cccc(NS(=O)(=O)c4cccc5c(N(C)C)cccc45)c3)cs2)CC1`, the growth was 51.9% with NCI-H23 lung; 66.3% in the assay on NCI-H226 lung; 85.8% in the assay with NCI-H322M lung; 82% in the assay on HOP-62 NSCLC; 70.7% with NCI-H460 lung; 39.7% with HOP-92 NSCLC. Further, the growth was 69.6% with A549/ATCC NSCLC, 60.8% in the assay with 786-0 renal and 85.6% with COLO 205 colon.

As to `COc1ccccc1N1CCN(C2=C(Cl)C(=O)c3ncccc3C2=O)CC1`, the growth in the assay with NCI-H23 lung was 56.3%; in the assay with NCI-H226 lung it was 91%; with NCI-H322M lung, 92.4%; in the assay with HOP-62 NSCLC, 93.4%; in the assay with NCI-H460 lung, 75%; in the assay with HOP-92 NSCLC, 135%. Besides, the growth is 107% in the assay on 786-0 renal and 106% in the assay with COLO 205 colon.

As for `O=C(Nc1ccc(N=Cc2c(O)[nH]c3ccccc23)cc1)Nc1ccc(S(=O)(=O)Nc2ncccn2)cc1`, the growth is 27.1% with NCI-H23 lung; 96.7% with NCI-H226 lung; 114% with NCI-H322M lung; 99% in the assay on HOP-62 NSCLC; 104% in the assay with NCI-H460 lung; 94.2% with HOP-92 NSCLC. In addition, the growth with A549/ATCC NSCLC was 101%; with 786-0 renal, 100%; in the assay on COLO 205 colon it was 125%.

Turning to `O=C(CSc1nnc(-c2ccc(Cl)cc2)n1-c1ccccc1)Nc1ccc(Cl)cc1`, the growth was 29.1% with NCI-H23 lung; 16% in the assay with NCI-H226 lung; 41.2% in the assay on NCI-H322M lung; 82.8% in the assay with HOP-62 NSCLC; 19.4% in the assay with NCI-H460 lung; -5.1% (active) in the assay with HOP-92 NSCLC. Besides, the growth in the assay on A549/ATCC NSCLC was 21.5%; in the assay on 786-0 renal it was -50.2% (active); in the assay with COLO 205 colon, 90.2%.

With `CNC(=O)c1cc(-n2ccc3cc(NC(=O)Nc4ccc(N5CCN(C)CC5)c(C(F)(F)F)c4)ccc32)ccn1`, the growth in the assay with NCI-H23 lung is 88.6%; in the assay on NCI-H226 lung, 96.4%; with NCI-H322M lung, 85.4%; in the assay on HOP-62 NSCLC, 75.6%; in the assay with NCI-H460 lung it was 60%; with HOP-92 NSCLC, 71.1%. The growth with A549/ATCC NSCLC was 68.2%; with 786-0 renal, -13.7% (active); in the assay on COLO 205 colon, 90.8%.

Turning to `Oc1[nH]c2ccc(Cl)cc2c1N=Nc1nc(N=Nc2c(O)[nH]c3ccc(Cl)cc23)nc(N2CCCCC2)n1`, the growth is 27.3% in the assay on NCI-H23 lung; 63.4% in the assay on NCI-H226 lung; 59.4% in the assay on NCI-H322M lung; 94% in the assay on HOP-62 NSCLC; 78% with NCI-H460 lung; 125% in the assay on HOP-92 NSCLC. The growth with A549/ATCC NSCLC is 60.4%; in the assay on 786-0 renal, 66%; with COLO 205 colon it was 66.6%.

In the case of `O=C1CSC(c2cn(-c3ccccc3)nc2-c2ccc(Cl)cc2)N1c1ccccc1` (stereo not drawn), the growth in the assay with NCI-H23 lung was 96.9%; in the assay on NCI-H226 lung, 98.4%; with NCI-H322M lung, 112%; in the assay on HOP-62 NSCLC, 99.6%; with NCI-H460 lung, 111%; with HOP-92 NSCLC, 100%. For the same molecule, the growth in the assay with A549/ATCC NSCLC is 98.1%; in the assay with 786-0 renal it was 106%; in the assay with COLO 205 colon, 120%.

Consider `CS(=O)(=O)c1ccc(/C(=N/N=C(N)N)c2ccc(Cl)cc2)cc1`, for which the growth in the assay on NCI-H23 lung is 95.4%; in the assay with NCI-H226 lung, 95.5%; in the assay with NCI-H322M lung, 94.9%; with HOP-62 NSCLC, 85.1%; in the assay with NCI-H460 lung, 99.1%; in the assay on HOP-92 NSCLC it was 57.2%. For the same molecule, the results for the growth in the assay with A549/ATCC NSCLC, in the assay with 786-0 renal and with COLO 205 colon were 99.2%, 88.5% and 91.5%, respectively.
